Experimental data: PubChem BioAssay (NCI)
The panel holds about 79,000 compounds, 15% with a hit somewhere; the sample as a whole holds those more often. Activity calls are given as the source filed them. Cut-off read from the data, not from the text of the source: active = growth inhibition above about 70%; inactive = the rest.

Tests used:
[1] = NCI Yeast Anticancer Drug Screen. Data for the rad52 strain (AID 147);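 note: 0% = growth of vehicle-treated control cultures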; settings: S. cerevisiae rad52 mutant growth inhibition, active compounds read high
Summary of the method: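 Yeast strain carrying a DNA damage repair alteration was exposed to test compounds. Growth inhibition was measured relative to vehicle-treated controls.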

[2] = NCI Yeast Anticancer Drug Screen. Data for the wt1 strain (AID 149);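 note: 0% = growth of vehicle-treated wt1 cultures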; settings: S. cerevisiae wt1 strain (SPY 50644) growth inhibition, active compounds read high
Summary of the method: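 wt1 strain grown with compound or vehicle; inhibition taken from the growth difference.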

[3] = NCI Yeast Anticancer Drug Screen. Data for the rad50EPP+ strain (AID 151);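 note: 0% = growth of vehicle-treated control cultures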; settings: S. cerevisiae rad50 mutant strain, active compounds read high
Summary of the method: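 Yeast strain carrying rad50 alteration (rad50EPP+) exposed to compounds; growth inhibition measured relative to vehicle-treated controls.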

[4] = NCI Yeast Anticancer Drug Screen. Data for the mgt1 strain (AID 153); settings: S. cerevisiae mgt1 mutant growth inhibition, active compounds read high
Summary of the method: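 Yeast mgt1 strain (DNA repair/cell-cycle alteration panel) exposed to compounds; growth inhibition measured relative to vehicle-treated controls.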

[5] = NCI Yeast Anticancer Drug Screen. Data for the rad50 strain (AID 155);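 note: 0% = growth of vehicle-only cultures of the same strain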; settings: S. cerevisiae rad50 strain growth inhibition, active compounds read high
Summary of the method: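 DNA repair mutant yeast, compound exposure, growth read-out; inhibition is taken relative to vehicle.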

[6] = NCI Yeast Anticancer Drug Screen. Data for the mec2-1 strain (AID 157); settings: S. cerevisiae mec2-1 strain, active compounds read high
Summary of the method: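 mec2-1 yeast strain, carrying an alteration in DNA damage repair or cell cycle control, was exposed to compounds; growth inhibition was measured relative to vehicle-treated controls.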

[7] = NCI Yeast Anticancer Drug Screen. Data for the rad14 strain (AID 159);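 note: 0% = growth of vehicle-treated control cultures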; settings: S. cerevisiae rad14 strain growth inhibition, active compounds read high
Summary of the method: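 DNA repair-defective yeast, compound-exposed; % growth inhibition derived by comparison with vehicle-treated controls.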

[8] = NCI Yeast Anticancer Drug Screen. Data for the sgs1 mgt1 strain (AID 161);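 note: 0% = growth of cultures given vehicle only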; settings: S. cerevisiae sgs1 mgt1 strain, active compounds read high
Summary of the method: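 Percent growth inhibition was derived by comparing compound-exposed mutant yeast with vehicle-exposed cultures. The strain carries alterations in DNA damage repair.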

[9] = NCI Yeast Anticancer Drug Screen. Data for the CLN2oe strain (AID 163);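 note: 0% = growth of vehicle-only control cultures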; settings: S. cerevisiae CLN2oe strain, active compounds read high
Summary of the method: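 Yeast cells carrying a defined cell-cycle control alteration were exposed to test compounds. Growth inhibition was scored against vehicle-treated control cultures.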

[10] = NCI Yeast Anticancer Drug Screen. Data for the cln2 rad14 strain (AID 165);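 note: 0% = growth equal to vehicle treated cultures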; settings: S. cerevisiae cln2 rad14 strain, active compounds read high
Summary of the method: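 Yeast carrying cln2 and rad14 alterations (cell cycle control and DNA damage repair) were exposed to compounds. Growth inhibition was measured against vehicle-treated controls.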

[11] = NCI Yeast Anticancer Drug Screen. Data for the bub3 strain (AID 167); settings: S. cerevisiae bub3 mutant strain, active compounds read high
Summary of the method: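 In this screen, a yeast mutant lacking normal mitotic checkpoint function is challenged with compound. Relative growth versus vehicle gives the inhibition value.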

[12] = NCI Yeast Anticancer Drug Screen. Data for the wt2 strain (AID 169);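 note: 0% = growth of vehicle-treated yeast cultures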; settings: S. cerevisiae wt2 strain growth inhibition, active compounds read high
Summary of the method: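 Yeast cells were exposed to test compounds, and growth inhibition was measured relative to vehicle-treated controls.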

[13] = NCI Yeast Anticancer Drug Screen. Data for the mlh1 strain (AID 171);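 note: 0% = growth of vehicle-treated control cultures of the same strain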; settings: S. cerevisiae mlh1 strain growth inhibition, active compounds read high
Summary of the method: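 Yeast carrying a defined genetic alteration in DNA damage repair or cell cycle control were exposed to test compounds. Growth inhibition was measured relative to vehicle-treated controls.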

[14] = NCI Yeast Anticancer Drug Screen. Data for the sgs1 strain (AID 173);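 note: 0% = growth of vehicle-only control cultures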; settings: S. cerevisiae sgs1 mutant, active compounds read high
Summary of the method: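 Yeast mutant strains carrying defined defects in DNA damage repair or cell cycle control were exposed to test compounds. Growth inhibition was scored against vehicle-treated controls.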

[15] = NCI Yeast Anticancer Drug Screen. Data for the mlh1 rad18 strain (AID 175); settings: S. cerevisiae mlh1 rad18 strain growth inhibition, active compounds read high
Summary of the method: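 Growth inhibition of the yeast strain was measured after compound exposure and expressed relative to vehicle-treated controls. The strain carries defined defects in DNA damage repair.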

[16] = NCI Yeast Anticancer Drug Screen. Data for the rad18 strain (AID 177); settings: S. cerevisiae rad18 mutant growth inhibition, active compounds read high
Summary of the method: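 Yeast carrying a defined DNA damage repair alteration were exposed to compounds. Growth inhibition was expressed relative to vehicle-treated controls.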

[17] = at 5.0 µM (retest, dose inferred, filed as 0.5)
[18] = at 50.0 µM (retest, dose inferred, filed as 5.0)

Measured: growth inhibition

CCC1(O)C(=O)OCc2c1cc1n(c2=O)Cc2cc3c(N)cccc3nc2-1 (stereo unspecified)
inactive: [1]; at 1.2 µM -21% | [1]; at 3.7 µM 31% | [1]; at 11.0 µM 53% | [1]; at 33.0 µM 57% | [1]; at 100.0 µM 54% | [2]; at 1.2 µM -22% | [2]; at 3.7 µM -14% | [2]; at 11.0 µM -26% | [2]; at 33.0 µM -24% | [2]; at 100.0 µM -16% | [3]; at 1.2 µM -12% | [3]; at 3.7 µM 7% | [3]; at 11.0 µM -8% | [3]; at 33.0 µM 10% | [3]; at 100.0 µM -8% | [4]; at 1.2 µM -12% | [4]; at 3.7 µM -15% | [4]; at 11.0 µM 3% | [4]; at 33.0 µM -5% | [4]; at 100.0 µM -31% | [5]; at 1.2 µM 11% | [5]; at 3.7 µM 38% | [5]; [17] 58% | [5]; at 11.0 µM 64% | [5]; at 33.0 µM 68% | [5]; at 50.0 µM 56.5% | [5]; at 100.0 µM 60% | [6]; at 1.2 µM -22% | [6]; at 3.7 µM -5% | [6]; [17] 7% | [6]; at 11.0 µM -12% | [6]; at 33.0 µM -18% | [6]; [18] 12% | [6]; at 50.0 µM -0.85% | [6]; at 100.0 µM -35% | [7]; at 1.2 µM -10% | [7]; at 3.7 µM -10% | [7]; at 11.0 µM -19% | [7]; at 33.0 µM -17% | [7]; at 100.0 µM -23% | [8]; [17] 24% | [8]; [18] 19% | [8]; at 50.0 µM -2.35% | [9]; at 1.2 µM -8% | [9]; at 3.7 µM -15% | [9]; at 11.0 µM -33% | [9]; at 33.0 µM -34% | [9]; at 100.0 µM -41% | [10]; [17] 21% | [10]; [18] 14% | [10]; at 50.0 µM -6.95% | [11]; at 1.2 µM -37% | [11]; at 3.7 µM -28% | [11]; [17] 14% | [11]; at 11.0 µM -34% | [11]; at 33.0 µM -47% | [11]; [18] 6% | [11]; at 50.0 µM -9.3% | [11]; at 100.0 µM -33% | [12]; at 1.2 µM -16% | [12]; at 3.7 µM -18% | [12]; at 11.0 µM -17% | [12]; at 33.0 µM -30% | [12]; at 100.0 µM -38% | [13]; at 1.2 µM -23% | [13]; at 3.7 µM -22% | [13]; at 11.0 µM -11% | [13]; at 33.0 µM -34% | [13]; at 100.0 µM -44% | [14]; at 1.2 µM -19% | [14]; at 3.7 µM -7% | [14]; at 11.0 µM 0% | [14]; at 33.0 µM 6% | [14]; at 100.0 µM 7% | [15]; [17] 16% | [15]; [18] 16% | [15]; at 50.0 µM -65.3% | [16]; at 1.2 µM -42% | [16]; at 3.7 µM -37% | [16]; at 11.0 µM -31% | [16]; at 33.0 µM -26% | [16]; at 100.0 µM -48%
active: [5]; [18] 79%

c1ccc2c(c1)N=C1CCCC3CCCC123 (stereo unspecified)
inactive: [1]; at 1.2 µM 3% | [1]; at 3.7 µM 4% | [1]; at 11.0 µM 11% | [1]; at 33.0 µM 56% | [2]; at 1.2 µM -2% | [2]; at 3.7 µM 2% | [2]; at 11.0 µM 7% | [2]; at 33.0 µM -1% | [3]; at 1.2 µM -9% | [3]; at 3.7 µM -14% | [3]; at 11.0 µM -11% | [3]; at 33.0 µM 5% | [3]; at 100.0 µM 68% | [4]; at 1.2 µM 1% | [4]; at 3.7 µM 1% | [4]; at 11.0 µM 6% | [4]; at 33.0 µM 21% | [5]; at 1.2 µM -2% | [5]; at 3.7 µM 2% | [5]; [17] -161% | [5]; at 11.0 µM 11% | [5]; at 33.0 µM 32% | [5]; [18] 63% | [6]; at 1.2 µM -2% | [6]; at 3.7 µM 1% | [6]; [17] -46% | [6]; at 11.0 µM -15% | [6]; at 33.0 µM 25% | [6]; [18] 65% | [7]; at 1.2 µM -3% | [7]; at 3.7 µM -7% | [7]; at 11.0 µM 3% | [7]; at 33.0 µM 3% | [8]; [17] -57% | [8]; [18] 60% | [9]; at 1.2 µM -3% | [9]; at 3.7 µM -1% | [9]; at 11.0 µM 4% | [9]; at 33.0 µM 15% | [10]; [17] -67% | [10]; [18] -26% | [10]; at 50.0 µM 23.6% | [11]; at 1.2 µM -2% | [11]; at 3.7 µM 10% | [11]; [17] -50% | [11]; at 11.0 µM 22% | [11]; at 33.0 µM 61% | [11]; [18] 61% | [12]; at 1.2 µM 1% | [12]; at 3.7 µM 2% | [12]; at 11.0 µM 3% | [12]; at 33.0 µM -1% | [13]; at 1.2 µM 6% | [13]; at 3.7 µM 3% | [13]; at 11.0 µM 3% | [13]; at 33.0 µM 3% | [14]; at 1.2 µM -1% | [14]; at 3.7 µM 9% | [14]; at 11.0 µM 12% | [14]; at 33.0 µM 16% | [15]; [17] -133% | [15]; [18] 12% | [16]; at 1.2 µM -2% | [16]; at 3.7 µM -3% | [16]; at 11.0 µM 0% | [16]; at 33.0 µM -6%
active: [1]; at 100.0 µM 98% | [2]; at 100.0 µM 97% | [4]; at 100.0 µM 98% | [5]; at 50.0 µM 91% | [5]; at 100.0 µM 98% | [6]; at 50.0 µM 89.6% | [6]; at 100.0 µM 99% | [7]; at 100.0 µM 97% | [8]; at 50.0 µM 83.7% | [9]; at 100.0 µM 98% | [11]; at 50.0 µM 91.4% | [11]; at 100.0 µM 98% | [12]; at 100.0 µM 98% | [13]; at 100.0 µM 97% | [14]; at 100.0 µM 99% | [15]; at 50.0 µM 90.8% | [16]; at 100.0 µM 98%
